These results are taken from PubChem BioAssay (EPA / NIEHS).

Molecules are shown by their SMILES. Calls of active or inactive are those of the source. The calls were made as follows: active = hit-call score of the fitted dose curve at least 0.9, where 1 is the maximum; inactive = score below 0.9.

The target of test [1] is Bile acid receptor (Homo sapiens) (UniProt Q96RI1). Nature of the test: ATG_IR1_CIS: Attagene CIS-FACTORIAL HepG2 Assay for human Nuclear Receptor Subfamily 1 Group H Member 4 (NR1H4), IR1 submotif (AID 2282946). The note with it: IR1 reporter transcription, actives raise or lower the signal. The method in brief:
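HepG2 cells transiently transfected with multiplexed cis-element reporter units read endogenous transcription factor activity. After 24 h compound exposure, reporter mRNA was quantified by RT-PCR, fluorescent labelling, HpaI digestion and capillary electrophoresis; bidirectional fitting versus DMSO baseline.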

Test [2] can be described thus: ATG_GRE_CIS: Attagene CIS-FACTORIAL HepG2 Assay for human Glucocorticoid Response Elements (GRE) (AID 2282947). The following applies: HepG2 GRE cis-reporter, Attagene multiplex mRNA; actives raise or lower the signal. The method in brief:
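Reporter transcripts read by RT-PCR with capillary electrophoresis fluorescence after a 24 h chemical exposure of HepG2 cells transiently transfected with multiple cis-element reporter units. Gain or loss fitted against DMSO.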

Test [3] in a line: ATG_ISRE_CIS: Attagene CIS-FACTORIAL HepG2 Assay for human Interferon Regulatory Factor 1 (IRF1) binding to an Interferon-Stimulated Response Element (ISRE) (AID 2282948). The following applies: HepG2 ISRE cis-reporter (Attagene), mRNA transcription readout; actives raise or lower the signal. The method in brief:
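Multiplexed mRNA reporter readout in human liver HepG2 cells: cis-element-driven reporters transfected, compound added for 24 h, transcripts amplified, fluorescently labelled and sized by capillary electrophoresis; curve fitting bidirectional against DMSO.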

Test [4] in a line: ATG_M_32_CIS: Attagene CIS-FACTORIAL HepG2 Assay for M32 Transcription Factor (Internal Marker) (AID 2282949).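 Also: background control marker of the multiplexed CIS panel rather than a real target.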 The following applies: HepG2 Attagene cis-factorial M32 reporter, mRNA; actives raise or lower the signal. An outline of the steps:
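HepG2 human liver cells transiently transfected with cis-promoter-driven multiple reporter transcription units, dosed 24 h. Reporter mRNA quantified by RT-PCR, FAM-labelled primer extension, HpaI digest and capillary electrophoresis; bidirectional fit versus DMSO baseline.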

Test [5] is described as follows: ATG_M_06_CIS: Attagene CIS-FACTORIAL HepG2 Assay for M06 Transcription Factor (Internal Marker) (AID 2282950). The following applies: HepG2 Attagene CIS-FACTORIAL M06 internal marker reporter; actives raise or lower the signal. An outline of the steps:
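One of many multiplexed endpoints: HepG2 reporter mRNA after 24 h dosing, detected by RT-PCR and capillary electrophoresis fluorescence; gain or loss of signal analysed against DMSO.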

The target in test [6] is Hypoxia-inducible factor 1-alpha (Homo sapiens) (UniProt Q16665). Nature of the test: ATG_HIF1a_CIS: Attagene CIS-FACTORIAL HepG2 Assay for human Hypoxia Inducible Factor 1 (HIF1A) (AID 2282951). The note with it: HepG2 Attagene cis-factorial HIF1a reporter transcription; actives raise or lower the signal. An outline of the steps:
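Cis-element reporter constructs were transiently transfected into HepG2 cells, which were treated for 24 h; reporter RNA was reverse-transcribed, amplified, labelled and resolved by capillary electrophoresis.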

Test [7] concerns the target Hepatocyte nuclear factor 6 (Homo sapiens) (UniProt Q9UBC0). Put plainly: ATG_HNF6_CIS: Attagene CIS-FACTORIAL HepG2 Assay for human Hepatocyte Nuclear Factor 6 (HNF6) (AID 2282952). The note with it: HepG2 Attagene cis-factorial HNF6 reporter transcription; actives raise or lower the signal. The method in brief: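 Endogenous factor activity read in transiently transfected HepG2 via promoter-regulated reporter transcripts. RNA harvested 24 h post-dosing, reverse-transcribed, PCR-amplified, FAM-labelled, HpaI-digested and resolved by capillary electrophoresis; fitted in both directions against DMSO.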

In test [8] the target is Heat shock factor protein 1 (Homo sapiens) (UniProt Q00613). Nature of the test: ATG_HSE_CIS: Attagene CIS-FACTORIAL HepG2 Assay for human Heat Shock Transcription Factor 1 (HSE) (AID 2282953). The following applies: HepG2 HSE cis-reporter, Attagene RNA transcription; actives raise or lower the signal. An outline of the steps:
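Using HepG2 with transfected cis-driven reporter constructs, compound effects on endogenous factor activity are scored as reporter mRNA change at 24 h. Detection: RT-PCR, HpaI digestion, capillary electrophoresis; bidirectional fitting to DMSO.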

The nature of test [9]: ATG_MRE_CIS: Attagene CIS-FACTORIAL HepG2 Assay for human Metal Responsive Element (MRE) (AID 2282954). The note with it: HepG2 MRE cis-reporter transcription, Attagene multiplex; actives raise or lower the signal. The method in brief:
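Endogenous MRE-dependent transcription read as reporter mRNA in transiently transfected human HepG2 cells at 24 h. RNA reverse-transcribed, PCR-amplified, labelled and resolved by capillary electrophoresis; gain or loss relative to DMSO.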

Test [10] in a line: ATG_PXRE_CIS: Attagene CIS-FACTORIAL HepG2 Assay for human Pregnane X Receptor Element (PXRE) (AID 2282957). The following applies: HepG2 Attagene CIS-FACTORIAL PXRE reporter, mRNA; actives raise or lower the signal. An outline of the steps: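 Reporter transcripts under endogenous PXR-responsive cis-regulation quantified from total RNA of transfected HepG2 cells 24 h post-dosing, via RT-PCR with fluorescent primer extension and capillary electrophoresis. Gain or loss of signal fitted against DMSO baseline.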

Test [11] in a line: ATG_PPRE_CIS: Attagene CIS-FACTORIAL HepG2 Assay for human Peroxisome Proliferator-activated Response Element (PPRE) (AID 2282958). The note with it: HepG2 PPRE cis-element reporter, Attagene transcription factor profiling; actives raise or lower the signal. The method in brief: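 DMSO served as negative control and baseline for bidirectional curve fitting. Signal came from PPRE-regulated reporter mRNA in HepG2 cells, measured 24 h post-dosing by RT-PCR, 6-FAM primer extension and capillary electrophoresis.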

Test [12] is described as follows: ATG_RORE_CIS: Attagene CIS-FACTORIAL HepG2 Assay for human RAR-related Orphan Receptor Element (RORE) (AID 2282959). The note with it: HepG2 Attagene cis-factorial RORE reporter, mRNA; actives raise or lower the signal. An outline of the steps: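 Transfect HepG2 with MRTUs; treat 24 h; extract RNA; RT with oligo(dT); PCR with reporter-specific primers; 6-FAM primer extension; HpaI digest 2 h at 37 C; capillary electrophoresis. Fit vs DMSO, bidirectional.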

A short description of test [13]: ATG_Sox_CIS: Attagene CIS-FACTORIAL HepG2 Assay for human SRY-box transcription factor (SOX) (AID 2282960). The note with it: HepG2 Attagene cis-factorial SOX reporter, mRNA; actives raise or lower the signal. The method in brief: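 Fluorescence-labelled cDNA fragments from reporter transcripts, sized by CE, give the signal. Cells: HepG2, transiently transfected with cis-regulated reporter units. Exposure 24 h; DMSO negative control; bidirectional curve fitting.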

The target of test [14] is Transcription factor Sp1 (Homo sapiens) (UniProt P08047). Nature of the test: ATG_Sp1_CIS: Attagene CIS-FACTORIAL HepG2 Assay for human Specificity Protein 1 (Sp1) (AID 2282961). The following applies: HepG2 Sp1 cis-reporter transcription, actives raise or lower the signal. The method in brief:
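Chemicals are dosed onto HepG2 cells transfected with multiple cis-promoter reporter constructs, and after 24 h reporter RNA is reverse-transcribed, PCR-amplified and resolved by capillary electrophoresis for fluorescence quantitation; activity is scored up or down against DMSO.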

Test [15] is described as follows: ATG_SREBP_CIS: Attagene CIS-FACTORIAL HepG2 Assay for human Sterol Regulatory Element Binding (SREBP) (AID 2282962). The note with it: HepG2 Attagene cis-factorial SREBP reporter, mRNA; actives raise or lower the signal. The method in brief:
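Endogenous factor activity is measured in HepG2 through multiplexed reporter units under cis-element control. Following a 24 h incubation, reporter transcripts are reverse-transcribed, PCR-amplified and sized by capillary electrophoresis; activity is fitted in both directions relative to DMSO.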

In test [16] the target is Signal transducer and activator of transcription 3 (Homo sapiens) (UniProt P40763). Nature of the test: ATG_STAT3_CIS: Attagene CIS-FACTORIAL HepG2 Assay for human Signal Transducer and Activator of Transcription 3 (STAT3) (AID 2282963). The following applies: HepG2, Attagene cis-factorial STAT3 reporter transcription; actives raise or lower the signal. The method in brief:
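Readout is reporter transcript quantified by RT-PCR and capillary electrophoresis, with 6-FAM primer extension and HpaI digestion. Total RNA is taken 24 h after dosing transiently transfected HepG2 carrying cis-regulated reporter units. Bidirectional fit against DMSO.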

Test [17] is described as follows: ATG_TCF_b_cat_CIS: Attagene CIS-FACTORIAL HepG2 Assay for human T-Cell-Factor with beta-catenin (TCF/b-cat) (AID 2282965). The following applies: HepG2 TCF/beta-catenin cis-reporter transcription, actives raise or lower the signal. An outline of the steps: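 Endogenous transcription factor activity is captured through cis-promoter reporter constructs transiently introduced into human HepG2 liver cells. Induced reporter mRNA is measured after 24 h and fitted bidirectionally relative to DMSO.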

Test [18] can be described thus: ATG_PBREM_CIS: Attagene CIS-FACTORIAL HepG2 Assay for human Phenobarbital-responsive Enhancer Module (PBREM) (AID 2282955). The following applies: HepG2 PBREM cis-reporter, Attagene multiplexed transcription; actives raise or lower the signal. An outline of the steps: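 Multiplexed cis-reporter readout in human hepatoma HepG2 cells; PBREM-regulated transcript quantified after 24 h exposure by fluorescent RT-PCR fragment analysis. Signal changes up or down fitted relative to DMSO.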

In test [19] the target is Paired box protein Pax-6 (Homo sapiens) (UniProt P26367). Put plainly: ATG_Pax6_CIS: Attagene CIS-FACTORIAL HepG2 Assay for human Paired Box 6 (PAX6) (AID 2282956). The note with it: HepG2 CIS-FACTORIAL PAX6 reporter transcription, RNA readout; actives raise or lower the signal. An outline of the steps:
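Fluorescent RT-PCR products separated by capillary electrophoresis report PAX6-linked promoter mRNA in HepG2 cells 24 h post-dose. Curves fitted bidirectionally, DMSO as negative control.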

A short description of test [20]: ATG_TA_CIS: Attagene CIS-FACTORIAL HepG2 Assay for human TA Basal Promoter (AID 2282964). The note with it: HepG2 Attagene CIS-factorial TA basal promoter reporter; actives raise or lower the signal. An outline of the steps:
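Transient MRTU transfection of HepG2 preceded 24 h compound exposure. Reporter mRNA levels were then read by RT-PCR with capillary electrophoresis, and this background-control endpoint was fitted bidirectionally to DMSO.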

Chain of Signal transducer and activator of transcription 3 (Homo sapiens) (P40763 whole entry, looked up): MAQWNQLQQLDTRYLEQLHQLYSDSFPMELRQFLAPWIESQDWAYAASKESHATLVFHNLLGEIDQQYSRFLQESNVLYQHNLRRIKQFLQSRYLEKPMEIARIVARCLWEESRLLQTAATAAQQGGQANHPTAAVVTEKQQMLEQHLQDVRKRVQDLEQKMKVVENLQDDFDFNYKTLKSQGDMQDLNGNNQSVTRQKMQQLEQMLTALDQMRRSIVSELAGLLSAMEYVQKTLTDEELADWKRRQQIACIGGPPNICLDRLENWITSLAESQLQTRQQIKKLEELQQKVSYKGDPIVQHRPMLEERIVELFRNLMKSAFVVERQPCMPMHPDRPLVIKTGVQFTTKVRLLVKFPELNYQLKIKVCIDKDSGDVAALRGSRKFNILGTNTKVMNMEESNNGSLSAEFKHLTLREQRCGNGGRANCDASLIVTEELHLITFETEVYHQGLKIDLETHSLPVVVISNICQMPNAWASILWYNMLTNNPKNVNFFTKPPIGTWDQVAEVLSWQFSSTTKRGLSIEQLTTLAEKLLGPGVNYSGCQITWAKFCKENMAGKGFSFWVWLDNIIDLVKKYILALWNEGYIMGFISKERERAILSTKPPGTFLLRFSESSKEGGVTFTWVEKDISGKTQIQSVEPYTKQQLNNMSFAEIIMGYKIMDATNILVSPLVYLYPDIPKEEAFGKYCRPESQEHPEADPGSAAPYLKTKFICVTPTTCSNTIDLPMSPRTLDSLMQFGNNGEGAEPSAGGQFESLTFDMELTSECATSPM
Chain of Bile acid receptor (Homo sapiens) (Q96RI1 whole entry, looked up): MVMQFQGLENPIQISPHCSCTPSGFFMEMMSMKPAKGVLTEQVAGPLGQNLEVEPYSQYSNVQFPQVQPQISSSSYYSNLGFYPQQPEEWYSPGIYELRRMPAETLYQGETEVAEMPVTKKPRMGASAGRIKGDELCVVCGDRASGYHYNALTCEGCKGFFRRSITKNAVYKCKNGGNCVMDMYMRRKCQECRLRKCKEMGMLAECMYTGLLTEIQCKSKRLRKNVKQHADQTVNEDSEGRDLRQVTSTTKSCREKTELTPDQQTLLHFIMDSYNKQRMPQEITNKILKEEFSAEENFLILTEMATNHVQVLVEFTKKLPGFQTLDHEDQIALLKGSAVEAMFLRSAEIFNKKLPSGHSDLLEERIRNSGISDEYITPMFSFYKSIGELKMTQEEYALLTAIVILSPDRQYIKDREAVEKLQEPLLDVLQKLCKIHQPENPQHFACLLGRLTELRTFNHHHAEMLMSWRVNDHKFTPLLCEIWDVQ
Chain of Hypoxia-inducible factor 1-alpha (Homo sapiens) (Q16665 whole entry, looked up): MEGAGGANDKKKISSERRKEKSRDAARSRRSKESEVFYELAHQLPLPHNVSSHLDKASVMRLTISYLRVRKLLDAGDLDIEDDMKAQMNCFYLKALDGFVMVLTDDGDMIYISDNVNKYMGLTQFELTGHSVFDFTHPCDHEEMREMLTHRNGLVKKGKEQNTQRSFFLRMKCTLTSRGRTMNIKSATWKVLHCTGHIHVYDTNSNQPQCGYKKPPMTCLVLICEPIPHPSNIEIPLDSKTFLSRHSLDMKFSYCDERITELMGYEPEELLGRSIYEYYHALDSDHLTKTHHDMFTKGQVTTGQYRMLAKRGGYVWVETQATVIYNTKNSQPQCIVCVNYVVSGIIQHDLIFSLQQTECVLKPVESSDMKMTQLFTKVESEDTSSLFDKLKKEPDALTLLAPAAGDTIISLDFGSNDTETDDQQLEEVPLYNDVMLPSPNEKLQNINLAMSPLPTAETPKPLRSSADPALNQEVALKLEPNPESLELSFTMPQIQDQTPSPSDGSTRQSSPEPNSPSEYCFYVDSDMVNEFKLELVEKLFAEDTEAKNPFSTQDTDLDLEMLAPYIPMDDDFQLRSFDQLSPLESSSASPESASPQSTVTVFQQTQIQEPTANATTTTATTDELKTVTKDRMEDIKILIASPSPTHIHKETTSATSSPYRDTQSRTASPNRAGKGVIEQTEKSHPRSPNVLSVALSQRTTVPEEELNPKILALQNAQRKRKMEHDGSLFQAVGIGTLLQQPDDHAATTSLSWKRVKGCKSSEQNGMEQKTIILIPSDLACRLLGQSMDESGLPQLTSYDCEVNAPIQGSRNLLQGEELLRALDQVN
Chain of Paired box protein Pax-6 (Homo sapiens) (P26367 whole entry, looked up): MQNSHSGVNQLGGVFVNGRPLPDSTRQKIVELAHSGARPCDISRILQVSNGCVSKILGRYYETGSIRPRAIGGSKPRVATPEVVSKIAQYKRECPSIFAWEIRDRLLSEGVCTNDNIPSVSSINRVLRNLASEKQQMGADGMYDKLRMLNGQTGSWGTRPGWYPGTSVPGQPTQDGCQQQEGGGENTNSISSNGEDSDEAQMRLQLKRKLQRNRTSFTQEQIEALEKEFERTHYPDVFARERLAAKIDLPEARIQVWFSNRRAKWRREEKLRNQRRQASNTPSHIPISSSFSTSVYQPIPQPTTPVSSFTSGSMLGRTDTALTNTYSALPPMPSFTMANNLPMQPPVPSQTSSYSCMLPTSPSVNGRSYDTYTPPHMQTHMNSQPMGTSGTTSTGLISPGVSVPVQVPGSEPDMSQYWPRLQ
Chain of Hepatocyte nuclear factor 6 (Homo sapiens) (Q9UBC0 whole entry, looked up): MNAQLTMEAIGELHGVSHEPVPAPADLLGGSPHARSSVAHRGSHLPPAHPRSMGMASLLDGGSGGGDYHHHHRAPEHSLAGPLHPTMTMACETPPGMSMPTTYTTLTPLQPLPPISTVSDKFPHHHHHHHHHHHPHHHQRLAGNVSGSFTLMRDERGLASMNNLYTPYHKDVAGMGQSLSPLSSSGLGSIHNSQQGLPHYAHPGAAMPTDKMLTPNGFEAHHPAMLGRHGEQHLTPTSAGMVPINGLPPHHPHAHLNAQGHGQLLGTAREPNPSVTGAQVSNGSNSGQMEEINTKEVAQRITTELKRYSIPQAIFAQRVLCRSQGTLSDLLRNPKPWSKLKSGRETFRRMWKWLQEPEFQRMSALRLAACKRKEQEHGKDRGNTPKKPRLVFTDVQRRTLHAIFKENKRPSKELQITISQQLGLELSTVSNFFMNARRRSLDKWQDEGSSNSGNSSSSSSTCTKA
Chain of Heat shock factor protein 1 (Homo sapiens) (Q00613 whole entry, looked up): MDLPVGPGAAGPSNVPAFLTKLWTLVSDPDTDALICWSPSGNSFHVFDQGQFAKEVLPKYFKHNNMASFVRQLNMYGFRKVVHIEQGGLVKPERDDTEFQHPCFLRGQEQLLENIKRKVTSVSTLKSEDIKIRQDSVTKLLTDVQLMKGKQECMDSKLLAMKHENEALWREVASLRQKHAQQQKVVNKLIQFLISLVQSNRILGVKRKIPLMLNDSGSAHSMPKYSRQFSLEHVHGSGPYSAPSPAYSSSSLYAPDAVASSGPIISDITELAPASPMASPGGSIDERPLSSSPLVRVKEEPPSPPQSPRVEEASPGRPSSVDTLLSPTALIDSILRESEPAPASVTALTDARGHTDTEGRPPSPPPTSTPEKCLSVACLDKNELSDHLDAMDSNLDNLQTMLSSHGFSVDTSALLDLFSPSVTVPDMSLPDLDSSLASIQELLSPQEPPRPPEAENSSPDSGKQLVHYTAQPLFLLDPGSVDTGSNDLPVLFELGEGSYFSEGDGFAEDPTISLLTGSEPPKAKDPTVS
Chain of Transcription factor Sp1 (Homo sapiens) (P08047 whole entry, looked up): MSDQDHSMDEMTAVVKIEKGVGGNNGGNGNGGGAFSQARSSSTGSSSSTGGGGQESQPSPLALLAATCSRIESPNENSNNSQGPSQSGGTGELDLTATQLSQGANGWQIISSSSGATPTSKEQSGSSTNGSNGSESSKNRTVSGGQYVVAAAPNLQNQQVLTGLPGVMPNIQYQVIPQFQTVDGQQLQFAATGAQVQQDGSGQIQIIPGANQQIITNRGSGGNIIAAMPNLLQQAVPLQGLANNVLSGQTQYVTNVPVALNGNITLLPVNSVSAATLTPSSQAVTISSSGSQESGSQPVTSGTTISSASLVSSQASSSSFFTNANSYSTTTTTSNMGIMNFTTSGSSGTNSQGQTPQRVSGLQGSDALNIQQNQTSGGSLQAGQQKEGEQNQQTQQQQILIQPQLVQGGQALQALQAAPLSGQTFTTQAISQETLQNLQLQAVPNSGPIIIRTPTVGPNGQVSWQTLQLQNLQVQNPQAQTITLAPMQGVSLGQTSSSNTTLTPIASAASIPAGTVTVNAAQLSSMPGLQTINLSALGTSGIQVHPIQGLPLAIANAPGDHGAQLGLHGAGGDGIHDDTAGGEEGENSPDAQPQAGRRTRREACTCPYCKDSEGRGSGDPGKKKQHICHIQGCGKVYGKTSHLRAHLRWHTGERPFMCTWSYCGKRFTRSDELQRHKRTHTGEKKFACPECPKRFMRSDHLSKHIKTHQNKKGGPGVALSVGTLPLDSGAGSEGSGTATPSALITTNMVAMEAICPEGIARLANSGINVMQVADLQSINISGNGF

For the compound `CCCCCCOCCOCCO`, the compound was classed as inactive in test [1], in [2], in [3], in test [4], in test [5] and in test [6]. The compound was classed as inactive in test [7], in test [8], in [9], in test [10], in [11] and in test [12]. For the same compound, the compound was classed as inactive in [13], in test [14], in [15], in [16] and in test [17].

Broadly, the AC50 is the midpoint of the concentration-response curve, whichever way the signal moves. For the compound `CC(C)=CCCC(C)CCOC=O` (stereo not drawn), the compound was called inactive in [1], in test [2], in test [3], in [4], in test [5] and in [6]. For the same compound, the result in test [7], in [8], in [9], in [18], in test [19] and in test [11] was inactive. Further, the call in [12], in test [13], in test [14], in test [15], in [16] and in test [20] was inactive. The AC50 in test [10] is 100 µM (active).

For the compound `IC(I)I`, the compound was called inactive in test [1], in test [2], in test [3], in test [4], in [5] and in test [6]. In addition, the call in [7], in [8], in test [9], in test [19], in [11] and in test [12] was inactive. The result in test [13], in test [14], in test [15], in test [16], in test [20] and in test [17] was inactive. The AC50 in [10] was 5.98 µM (active).

For `Cc1cc(C)nc(NS(=O)(=O)c2ccc(N)cc2)n1`, the result in test [1], in test [2], in test [3], in test [4], in test [5] and in test [6] was inactive. Besides, the compound was called inactive in [7], in test [8], in test [9], in test [18], in [19] and in test [13]. Further, the compound was called inactive in test [14], in test [15], in test [16], in test [20] and in test [17]. For the same compound, the AC50 in test [10] was 46.5 µM (active).
